Screening data from PubChem BioAssay.
TbREL1 inh – TbREL1 inhibition, primary screen | P86926 | TbREL1 RNA ligation, FRET fluorescence | inhibition, % at 9.66 µM | actives 0.49% (n = 89,000);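 active means inhibition above the mean inhibition across all screened compounds plus 3 SD, cut at about 11% in these data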;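 further: 0% = plate median of test wells and 100% = NSC42067 control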
Target sequence (P86926 whole entry, looked up): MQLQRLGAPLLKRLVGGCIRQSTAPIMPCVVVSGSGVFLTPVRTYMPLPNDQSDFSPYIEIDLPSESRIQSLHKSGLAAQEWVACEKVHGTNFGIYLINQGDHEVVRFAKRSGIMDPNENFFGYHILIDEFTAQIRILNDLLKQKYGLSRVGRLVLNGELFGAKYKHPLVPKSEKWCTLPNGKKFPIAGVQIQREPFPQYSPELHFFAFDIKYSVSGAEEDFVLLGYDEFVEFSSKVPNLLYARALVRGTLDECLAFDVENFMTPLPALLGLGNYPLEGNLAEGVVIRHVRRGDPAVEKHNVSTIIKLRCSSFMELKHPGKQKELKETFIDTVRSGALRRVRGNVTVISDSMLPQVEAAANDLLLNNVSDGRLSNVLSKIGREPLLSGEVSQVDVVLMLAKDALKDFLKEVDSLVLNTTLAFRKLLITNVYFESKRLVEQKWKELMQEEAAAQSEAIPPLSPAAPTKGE
TbREL1 conf – TbREL1 inhibition, confirmation. actives 37% (n = 390). inhibition, % at 9.66 µM. TbREL1 RNA ligation, FRET fluorescence. shares compounds with TbREL1 inh;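 active means mean inhibition across replicates above a set limit taken from the earlier primary screen, cut at about 11% in these data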;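 further: 0% = REL1 with substrate and DMSO and 100% = REL1 plus control inhibitor NSC42067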
The depositor's hits bear a star. This excerpt belongs to a sample that is enriched for hits.

SMILES	TbREL1 inh	others
CCCCn1c(N)c(C(=O)OCCOC)c2nc3ccccc3nc21	4
CN1CCC(=O)N(CCN=[N+]=[N-])CC1	1
COC(=O)C1=C(c2cc3ccccc3o2)C[C@@H]2CC[C@H]1N2C(=O)NCc1ccccc1	-3
COc1cc(O)c2c(c1)/C=C/C[C@H](O)[C@H](O)[C@@H](O)/C=C/C[C@H](C)OC2=O	3
Clc1cccc(N2Cc3cc(N4CCOCC4)ccc3-n3nncc3C2)c1	-1
CN(C)C(=O)Oc1ccc2nnc3ccnn3c2c1	4
CCC(C)NC(=O)c1c(N)n(CC2CCCO2)c2nc3ccccc3nc12 (centres undefined)	37*	TbREL1 conf=29*
CCCCn1c(NC(=O)c2ccco2)c(C(=O)OCC)c2nc3ccccc3nc21	34*	TbREL1 conf=45*
CCCCNC(=O)c1c(N)n(CCCOC)c2nc3ccccc3nc12	12*	TbREL1 conf=34*
C[C@@H]1COc2cc(N3CCN(C)CC3)ccc2S(=O)(=O)N1	-2
CCN1CCN(C(=O)Cc2c(C)n(C(=O)c3ccc(Cl)cc3)c3ccc(OC)cc23)CC1	-5
Cc1ccccc1-c1ccc2c(c1)CNCc1cnnn1-2	-2
CCC1([N+](=O)[O-])COP(N)(=O)OC1 (centres undefined)	7
Cc1ccc(-c2cc(-c3ccccc3)cc(-c3ccccc3)[n+]2-c2ccc(C(=O)O)cc2)cc1	-1
COC(=O)C1=C(c2ccc(-c3ccccc3)c(F)c2)C[C@@H]2CC[C@H]1N2C(=O)NCCOc1ccc(OC)cc1	-2
CN1CCN(c2ccc(N)cc2)CC1	17*	TbREL1 conf=11
Oc1ccccc1-[n+]1c(-c2ccccc2)cc(-c2ccccc2)cc1-c1ccccc1	0
N#Cc1ccc(NC(=O)CN2C(=O)NC3(CCCCCCC3)C2=O)cc1Cl	0
O=C(NC1CC1)c1cn(Cc2ccccc2)nc1-c1ccccc1	-1
COC(=O)C1=C(c2ccc(OC(F)(F)F)cc2)C[C@@H]2CC[C@H]1N2C(=O)NC(C)C	4
C[C@H](NC(=O)OCc1ccccc1)C(=O)NC(Cc1ccccc1)P(=O)(Oc1ccccc1)Oc1ccccc1 (some centres undefined)	3
CCOC(=O)CC1c2ccccc2-n2nncc2CN1C (centres undefined)	5
CCn1c(C)c(C(=O)Nc2ccc(OC)cc2)c2cc(OC)ccc21	-2
CCCOC(=O)c1ccc(-[n+]2c(-c3ccccc3)cc(-c3ccccc3)cc2-c2ccccc2)cc1	10
CN1CCN(S(=O)(=O)c2ccc(Cl)nc2)CC1	7
SMILES	TbREL1 inh	others
CCCNC(=O)N1[C@H]2CC[C@@H]1C(C(=O)OC)=C(c1ccc(-c3ccccc3)c(F)c1)C2	0
O=S(=O)(c1cc(Cl)cc(Cl)c1)N1Cc2cc(-c3cccc(F)c3)ccc2-n2nncc2C1	1
COc1ccc(-c2ccc3c(c2)CN(c2cccc(Cl)c2)Cc2cnnn2-3)cc1	15*	TbREL1 conf=5
Nc1ccccc1C(=O)OC1CSC1	-3
C[n+]1c(-c2ccccc2)cc(CCCCc2cc(-c3ccccc3)[n+](C)c(-c3ccccc3)c2)cc1-c1ccccc1	13*
Fc1cccc(-c2ccc3c(c2)CN(c2cccc(Cl)c2)Cc2cnnn2-3)c1	4
CSc1ccccc1NP1(=O)OCC(C)([N+](=O)[O-])CO1 (centres undefined)	-1
COCCOC(=O)c1c(N)n(Cc2ccc(OC)cc2)c2nc3ccccc3nc12	0
CCOC(=O)[C@]12Cc3cc4ccccc4cc3[C@H]1N(Cc1ccccc1)C(=O)c1ccccc12	-2
O=C(Cn1ccc2ccccc2c1=O)NCC(=O)N1CCC2(CC1)OCCO2	11*
Nc1c(C(=O)NC2CCCC2)c2nc3ccccc3nc2n1CC1CCCO1 (centres undefined)	27*	TbREL1 conf=12*
O=C1NCN(c2ccccc2)C12CCN(C(CCc1ccccc1)c1nnnn1-c1ccc3c(c1)OCCO3)CC2 (centres undefined)	0
COC(=O)C1=C(c2ccc(OC)c(OC)c2)C[C@@H]2CC[C@H]1N2C(=O)NCCOc1ccccc1Cl	-2
CC[C@H](C)[C@@H]1OC(=O)[C@H](C(C)C)N(C)C(=O)[C@H](C(C)C)NC(=O)[C@@H](C)[C@@H](CCCC#CBr)OC(=O)[C@H](C(C)C)N(C)C(=O)C2CCCN2C1=O (some centres undefined)	-2
Cc1ccc(S(=O)(=O)N2Cc3cc(-c4cccc(F)c4)ccc3-n3nncc3C2)cc1	-3
CN1CCN(c2ccc(NC(=O)C(C)(C)C)cc2)CC1	-1
Cc1cc(/C=C2\C(=O)NC(=O)N(Cc3ccco3)C2=O)c(C)n1-c1ccc(C(=O)O)cc1	16*	TbREL1 conf=3
CN(C)CC1CCCCC1OC(=O)Cc1ccc(Cl)c([N+](=O)[O-])c1 (centres undefined)	-2
O=C(CCCCCn1c(=S)[nH]c2ccccc2c1=O)N1CCC2(CC1)OCCO2	-6
COCCCn1c(N)c(C(=O)OCCOC)c2nc3ccccc3nc21	8
